# Among all 69,000 compounds or so, about 1,000 (1.4%) showed an effect of 50% or more. This is one part of a sample in which strong results are shown more often than they occur.
# Tested on: Leishmania donovani
# Assay: Leishmania intramacrophage assay
# Format: functional, organism-based
# Set-up: scale not given: in the data most compounds retested in dose-response had high values
smiles,measurement,setting,value
CCOC(=O)N1CCc2ccccc2C12CCNCC2.Cl,Percent Effect,"30.3 µM, […]",0.5062%
CNC(=O)COc1ccc(CNc2cncc(-n3cccn3)n2)cc1,Percent Effect,30 µM,19.22%
COC(=O)Nc1ccc(CNc2cncc(-n3cccn3)n2)cc1,Percent Effect,30 µM,52.92%
COCc1ccc(CNc2cncc(-n3cccn3)n2)cc1,Percent Effect,30 µM,27.73%
CN1CC[C@H]2CN(C(=O)c3ccc4sc5c(c4c3)CCNC5=O)C[C@H]21,Percent Effect,"30.3 µM, […]",4.332%
CC(=O)N1CCC2(CC1)CCN(C(=O)c1ccc(F)c(C(F)(F)F)c1)C2,Percent Effect,"30.3 µM, […]",-8.189%
Cc1cc(C)nc(N2CCc3ccc(OC(F)F)cc3C2)n1,Percent Effect,"30.3 µM, […]",84.87%
COc1ccc2c(c1)CN(c1nc(C)cc(C)n1)CC2,Percent Effect,"30.3 µM, […]",98.91%
COc1cccc(O[C@H]2CCN(c3nc(C)cc(C)n3)CC[C@@H]2O)c1,Percent Effect,"30.3 µM, […]",-35.99%
COc1ccc(C2CN(c3nc(C)cc(C)n3)CCN2C(C)=O)cc1 (stereo not given),Percent Effect,"30.3 µM, […]",30.74%
COc1ccnc(N2CCc3ccc(OC(F)F)cc3C2)n1,Percent Effect,"30.3 µM, […]",-15.45%
COc1ccc2c(c1)CN(c1cc(N3CCCC3CO)ncn1)CC2 (stereo not given),Percent Effect,"30.3 µM, […]",11.17%
O=C(CNC(=O)C1(c2ccc(F)cc2F)CCC1)Nc1cccnc1,Percent Effect,"30.3 µM, […]",-11.9%
COc1cccc2c1OCC(CNC(=O)CN(C)C1CCCC1)C2 (stereo not given),Percent Effect,"30.3 µM, […]",-18.43%
CC(C)CN1C(=O)CC[C@H]2CN(C(=O)Cn3ccccc3=O)CC[C@H]21,Percent Effect,"30.3 µM, […]",3.813%
CCN1CC(C(=O)N2CCN(c3nsc4ccccc34)CC2)CCC1=O (stereo not given),Percent Effect,"30.3 µM, […]",22.5%
NC(=O)N1CCCC(C(=O)N2CCN(c3nsc4ccccc34)CC2)C1 (stereo not given),Percent Effect,"30.3 µM, […]",34.33%
CC(C)N1CCCC(C(=O)N2CCN(c3nsc4ccccc34)CC2)C1 (stereo not given),Percent Effect,"30.3 µM, […]",77.99%
COc1c(C2CCCN2C(=O)CCNc2ncccn2)c(C)nn1C (stereo not given),Percent Effect,30 µM,5.312%
COc1ccc(CN(C(=O)C2CCCS2)c2ccncc2)cc1 (stereo not given),Percent Effect,"30.3 µM, […]",-1.322%
COc1cc(Oc2ccc(C(F)(F)F)cn2)ccc1CN1CCCC1,Percent Effect,"30.3 µM, […]",61.15%
COc1ccc(Oc2ccc(C(F)(F)F)cn2)cc1CN1CCCC1,Percent Effect,"30.3 µM, […]",2.243%
COc1cc(Oc2ccc(C#N)cn2)ccc1CN1CCCC1,Percent Effect,"30.3 µM, […]",2.326%
COCC(=O)Nc1ccnn1-c1ccc(Cl)cc1,Percent Effect,"30.3 µM, […]",82.71%
COCCOCC(=O)Nc1ccnn1-c1ccc(Cl)cc1,Percent Effect,"30.3 µM, […]",23.94%
CCOCCC(=O)Nc1ccnn1-c1ccc(Cl)cc1,Percent Effect,"30.3 µM, […]",0.3355%
Cc1n[nH]c(C)c1CCN(C)c1ccc(-c2nc(C3CC3)no2)cn1,Percent Effect,"30.3 µM, […]",22.75%
Cc1nc(CCNC(=O)C(N)c2c(C)n[nH]c2C)sc1C (stereo not given),Percent Effect,"30.3 µM, […]",7.254%
Cc1nc(CNC(=O)NC2CCN(c3cccc(Cl)c3)C2)no1 (stereo not given),Percent Effect,"30.3 µM, […]",40.16%
CC(C)c1n[nH]c(C2CN(Cc3ncc[nH]3)CCO2)n1 (stereo not given),Percent Effect,"30.3 µM, […]",-15.06%
CC(C)c1n[nH]c(C2CN(Cc3ccno3)CCO2)n1 (stereo not given),Percent Effect,"30.3 µM, […]",53.56%
Cc1nc(CN2CCOC(c3nc(C(C)C)n[nH]3)C2)oc1C (stereo not given),Percent Effect,"30 µM, 30.03 µM",-6.521%
Cc1cnn(CCNCc2ccc(S(C)(=O)=O)cc2)c1,Percent Effect,"30.3 µM, […]",-1.29%
CC(C)CCc1n[nH]c(C(=O)O)c1Br,Percent Effect,"30.3 µM, […]",1.329%
O=C(O)C(F)(F)F.O=C(c1ccco1)N1CCO[C@@H]2CN(CC3CC3)CC[C@@H]2C1,Percent Effect,"30.3 µM, […]",52.8%
O=C(O)C(F)(F)F.O=C(c1ccco1)N1CC[C@@H]2CN(C3CCOCC3)CCO[C@@H]2C1,Percent Effect,"30.3 µM, […]",39.91%
O=C(O)C(F)(F)F.O=C(c1ccco1)N1CCO[C@@H]2CN(Cc3nccs3)CC[C@@H]2C1,Percent Effect,"30.3 µM, […]",43.58%
CCS(=O)(=O)N1CC[C@H]2[C@H]1CC(=O)N2Cc1csc(C)n1,Percent Effect,"30.3 µM, […]",11.91%
O=C(C1CCOCC1)N1C[C@H]2CCC[C@@]2(COCc2ccccn2)C1,Percent Effect,"30.3 µM, […]",39.51%
O=C(C1CCC1)N1C[C@@H]2CC[C@H](C1)N(S(=O)(=O)c1ccccc1)C2,Percent Effect,"30.3 µM, […]",-6.923%
O=C1CCC(=O)c2oc3ccc(Br)cc3c2N1,Percent Effect,"30.3 µM, […]",-16.45%
Cc1cc(Nc2cnccn2)cc(C2CCCNC2)n1 (stereo not given),Percent Effect,"30.3 µM, […]",-25.49%
Cc1cc(Nc2cnccn2)cc(C2CCCN2)n1 (stereo not given),Percent Effect,"30.3 µM, […]",50.63%
Cc1nc(Nc2cnccn2)cc(C2CCCN2)n1.Cl (stereo not given),Percent Effect,"30.3 µM, […]",-4.51%
CSC1(CNC(=O)CCc2ccc(Cl)s2)CCOCC1,Percent Effect,"30.3 µM, […]",-1.683%
COCCN1CCC(CNC(=O)c2ccnc(-n3ccnc3)c2)CC1,Percent Effect,"30.3 µM, […]",-33.66%
CCOCC1CN(Cc2ccoc2)Cc2cn(CC3CC3)nc21 (stereo not given),Percent Effect,"30.3 µM, […]",26.22%
CCS(=O)(=O)N1CCCC(c2nccn2Cc2ccccn2)C1 (stereo not given),Percent Effect,"30.3 µM, […]",2.474%
CCS(=O)(=O)N1CCN(C(=O)NC(C)C)CC2(CC(=O)N(C)C2)C1 (stereo not given),Percent Effect,"30.3 µM, […]",15.87%
CCCn1nnc(NCc2ccc(-c3ccc(Br)cc3)o2)n1,Percent Effect,"30.3 µM, […]",-28.31%
CCn1nnc(NCc2ccc(-c3ccc(Br)cc3)o2)n1,Percent Effect,"30.3 µM, […]",4.739%
CCC(CO)NCc1ccc(-c2ccc(F)c(Cl)c2)o1.Cl (stereo not given),Percent Effect,"30.3 µM, […]",76.93%
CCC(CO)NCc1ccc(-c2ccc(Cl)cc2)o1.Cl (stereo not given),Percent Effect,"30.3 µM, […]",78.06%
CCC(CO)NCc1ccc(-c2ccccc2)o1.Cl (stereo not given),Percent Effect,"30.3 µM, […]",7.098%
CCC(CO)NCc1ccc(-c2ccc(Br)cc2)o1.Cl (stereo not given),Percent Effect,"30.3 µM, […]",86.07%

# Reference: ChEMBL document CHEMBL3988442, “University of Dundee, Small-Polar-MMV Screening Library” (2021)
